Screens: PubChem, National Center for Advancing Translational Sciences (NCATS)
This is a sample that favours compounds with a hit; in the whole collection about 2.4% have one here.
Cruzain noTriton: qHTS Assay for Promiscuous and Specific Inhibitors of Cruzain (without detergent); hit rate 2.3% among 200,000; Cruzipain (Trypanosoma cruzi), P25779; Potency, µM, inactives show max response, negative = inhibition, hits mostly inhibitors; purified cruzain, Z-FR-AMC fluorescence, no detergent;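 note: plate controls were enzyme without inhibitor for no effect and buffer without enzyme for full effect; nearly all actives have a fitted effect of over 40% in size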
Target sequence (P25779 123-467 limits assumed): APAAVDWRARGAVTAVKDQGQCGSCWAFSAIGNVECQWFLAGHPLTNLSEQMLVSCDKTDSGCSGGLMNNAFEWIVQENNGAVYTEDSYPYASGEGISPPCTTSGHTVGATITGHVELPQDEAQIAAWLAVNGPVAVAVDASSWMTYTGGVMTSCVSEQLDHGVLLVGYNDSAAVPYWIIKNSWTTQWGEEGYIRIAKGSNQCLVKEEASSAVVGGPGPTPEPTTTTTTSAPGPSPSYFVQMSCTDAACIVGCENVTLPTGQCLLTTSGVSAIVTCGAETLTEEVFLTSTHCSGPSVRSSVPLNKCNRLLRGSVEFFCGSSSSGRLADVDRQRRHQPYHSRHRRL
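Purified cruzain at 1.5 nM, pre-incubated 15 min with compound at room temperature in 100 mM sodium acetate pH 5.5, 5 mM DTT, 0.00005% Triton X-100. Reaction started with 2 uM Z-FR-AMC; AMC fluorescence increase over 60 s gives rate.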
Cruzain Triton: qHTS Assay for Promiscuous and Specific Inhibitors of Cruzain (with detergent); Potency, µM, without a hit: max response, negative = inhibition, usual class: inhibitors; hit rate 0.43% among 200,000; purified cruzain, Z-FR-AMC fluorescence, 0.01% Triton; AID 1478, 2009;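 note: plate controls were neutral wells for no effect and buffer without enzyme for full effect; nearly all actives have a fitted effect of over 40% in size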
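Sodium acetate buffer (100 mM, pH 5.5) containing 5 mM DTT and 0.01% Triton X-100 hosted 1.5 nM cruzain and test compound for 15 min at room temperature. Cleavage of 2 uM Z-FR-AMC was then tracked by fluorescence.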
Numbers without * were called inactive; ? = inconclusive. Calls come from the whole dose curve; as a rule, active = well fitted curve in the direction sought with a large enough effect; inconclusive = small, poorly fitted or top-dose-only effect, or another doubt; inactive = no such curve, though single readings can be large; an effect the other way counts as inactive or inconclusive. Potency is the fitted concentration of half-maximal effect.

SMILES | Cruzain noTriton | Cruzain Triton
Cc1cc(C)c(-c2csc(NC(=O)c3cc([N+](=O)[O-])ccc3N3CCOCC3)n2)c(C)c1 | -14% | -4%
COc1cc(/C=N/Nc2ccc(Cl)cc2)ccc1OC(=O)c1cccs1 | 7.9µM* | -3%
CC(C)NC(=O)c1ccccc1NC(=O)/C=C/c1ccc([N+](=O)[O-])cc1 | -5% | 5%
Cc1cc2c(cc3c(SCc4ccccc4Cl)nnc(C)n32)o1 | 5% | -1%
O=C(Cc1ccc(Cl)cc1)Nc1ccc(N2CCCC2)cc1 | 6.3µM* | 3%
COc1ccc(-c2c(C)c3ccc(O)c(CN4CCCC4)c3oc2=O)cc1 | 3% | -6%
Cc1cc(C)cc(N2C(=O)CS(=O)(=O)C23C(=O)N(Cc2ccccc2)c2ccccc23)c1 (stereo not drawn) | 6.3µM* | -5%
COc1cc(NC(C)CCCN)c2ncccc2c1 (stereo not drawn) | -11% | 1%
Cn1cc(/C=C(\C#N)C(=O)Nc2ncc(Cc3ccc(Cl)cc3)s2)c2ccccc21 | 7.9µM* | -4%
COc1ccccc1[C@H]1C(c2cccc(Cl)c2)=NN(c2ccccc2)[C@@H]1CO | ? | 0%
Cc1ccc(C2CC(=O)N3CN(Cc4ccco4)CSC3=C2C#N)cc1 (stereo not drawn) | -5% | -3%
COc1ccccc1NS(=O)(=O)c1ccc(N/N=C/c2c(C)nn(-c3ccccc3)c2N2CCCC2)c([N+](=O)[O-])c1 | 3.2µM* | -1%
O=C(NCc1ccc2[nH]c3c(c2c1)CCCC3)c1ccc(S(=O)(=O)N2CCCCC2)cc1 | ? | -3%
Clc1ccc2[nH]c3c(NCC4CCCO4)ncnc3c2c1 (stereo not drawn) | 20µM* | ?
Cc1cc(C2=NNC(=NC3CC3)SC2)c(C)n1-c1ccccc1F | ? | -7%
O=P1(O)Oc2c(c(-c3ccccc3)cc3ccc4ccccc4c23)-c2c(-c3ccccc3)cc3ccc4ccccc4c3c2O1 | -4% | 25µM*
Cn1cc(S(=O)(=O)CC(=O)Nc2ccc3c(c2)OCCO3)c2ccccc21 | 1% | 8%
COc1ccc(N2CCN(c3oc(Cc4cccc5ccccc45)nc3C#N)CC2)cc1 | 16µM* | 3%
Cc1sc2ncnc(SCc3ccco3)c2c1C | -17% | -9%
CC[C@@H]1C(c2cccc(Cl)c2)=NN(c2ccc(Br)cc2)[C@H]1C(=O)N1CCOC1=O | ? | -3%
COc1ccc(C(=O)NCC(c2ccc3c(c2)OCO3)N2CCOCC2)cc1OC (stereo not drawn) | 3% | 1%
CN(C)c1ccc(CC(=O)c2nc3ccccc3s2)cc1 | 20µM* | -4%
Nc1nc(SCc2ccc(Cl)cc2Cl)nc2nc3c(cc12)CCCC3 | 13µM* | 14µM*
Cc1cccc(CSc2nc(=O)c3c(n2C)NC(=O)CC3c2cc(F)cc(F)c2)c1 (stereo not drawn) | -6% | -3%
CCOc1cc(C2C(C(=O)OC)=C(C)NC3=C2C(=O)c2ccccc23)c(Br)cc1O (stereo not drawn) | -2% | -4%
SMILES | Cruzain noTriton | Cruzain Triton
Cc1cc(C)cc(-n2c(SCC(N)=O)nc3c([nH]c4ccccc43)c2=O)c1 | -16% | -2%
CC1=C(C(=O)Nc2cccnc2)C(c2ccc(Cl)cc2)n2nc(SCc3ccccc3)nc2N1 (stereo not drawn) | 8% | -1%
O=C(NCc1ccco1)c1ccc(Cn2c(=O)c3sccc3n(Cc3cccc(F)c3)c2=O)cc1 | 25µM* | 5%
COc1cc(OC)c2c(C)c(CC(=O)NCc3ccccc3OC)c(=O)oc2c1 | ? | -3%
Cc1nn(C)c(C)c1/C=C1/SC(=S)NC1=O | 3% | 2%
CSc1ccccc1N=Cc1nc(-c2ccccc2)oc1O | -7% | -8%
COc1ccc(-c2cc(=O)oc3cc(OCC(=O)c4cccc([N+](=O)[O-])c4)ccc23)cc1 | 25µM* | -8%
Cc1ccc2nc(NC(=O)c3ccc(S(=O)(=O)N4CCC(C)CC4)cc3)sc2c1 | -11% | 3%
O=C(Nn1c(O)c(C=C2N=c3ccccc3=N2)sc1=S)c1ccccc1 | -7% | -2%
Cc1csc2nc(COC(=O)c3ccccc3NC(=O)COc3ccccc3F)cc(=O)n12 | 4% | 0%
Cc1ccccc1OCc1nc2c3cnn(-c4cccc(F)c4)c3ncn2n1 | -15% | -1%
O=C(Cn1c(=O)n(Cc2ccco2)c(=O)c2c3c(sc21)CCCCC3)Nc1ccccc1 | ? | 28µM*
Cc1ccc2nc(-c3ccc(NC(=O)COc4ccccc4)cc3)sc2c1 | ? | 0%
Cc1ccc(C(=O)NNC(=O)CSc2nnc3c(n2)[nH]c2ccc(F)cc23)cc1 | ? | -14%
